Assays:
Assay type in all cases: functional
Plasmodium falciparum [1] = experiment: GSK_TCMDC: Inhibition of Plasmodium falciparum 3D7 in whole red blood cells, using parasite LDH activity as an index of growth. Test compounds present at 2uM
Plasmodium falciparum [2] = experiment: GSK_TCMDC: Inhibition of Plasmodium falciparum Dd2 in whole red blood cells, using parasite LDH activity as an index of growth. Test compounds present at 2uM
HepG2 = experiment: GSK_TCMDC: Percent inhibition of human HepG2 cell line. Test compounds present at 10uM.

Structure (SMILES)	Inhibition (Plasmodium falciparum [1]) [%]	Inhibition (Plasmodium falciparum [2]) [%]	Inhibition (HepG2) [%]
COc1cc(/C=C/C(=O)NC2CCC(N3CCC(c4ccccc4C)CC3)CC2)cc(OC)c1 (stereo not drawn)	89	11	51
Cc1ccc(O)c(CN2CCCC(COC(c3ccc(F)cc3)c3ccc(F)cc3)C2)c1 (stereo not drawn)	98	98	19
CO/N=C(\C)c1ccc2c(c1)CCN(CCC1CCC(NC(=O)/C=C/c3ccc(F)cc3)CC1)CC2.Cl (stereo not drawn)	95	15	45
Nc1cc(-c2ccc(Br)cc2O)nc2ccccc12	100	50	23
Cc1ccc(-c2nc(N3CCN(C(=O)c4ccco4)CC3)c3ccc(Cl)cc3n2)cc1	90	78	17
Cc1ccccc1N1CCN(c2ccc(C(=O)Nc3ccccc3)cc2)CC1	89	91	22
COCCNCc1nc(-c2ccc3c(Nc4ccc(Cl)cc4F)ccnc3c2)cs1	100	100	0
Cc1ccc2nc(C)cc(Nc3ccccc3O)c2c1.Cl	96	6	0
CCn1c(-c2nonc2N)nc2c(-c3ccc(CO)o3)ncc(OCCCN)c21.O=C(O)C(F)(F)F	93	97	0
CNCCNCc1cccc(-c2ccc(-c3nc4cccc(C)c4[nH]3)cc2)c1.O=C(O)C(F)(F)F	98	21	17
CCCN(CC1CC1)c1ncc(-c2cccc(CNCCC3CCCN3C)c2)cn1 (stereo not drawn)	98	43	77

From ChEMBL document CHEMBL1157539, “Thousands of chemical starting points for antimalarial lead identification” (Nature, 2010)
